# Laboratory results published in PubChem BioAssay (NCI).
# Several values for one entry are separate records, joined by “and”; a condition that tells them apart may be missing. Identical values can stand only once. The panel holds about 79,000 compounds, 15% with a hit somewhere; the sample as a whole holds those more often. Values without a mark were called inactive. Activity calls are given as the source filed them. Rule as the data show it: active = growth inhibition above about 70%; inactive = the rest.
# How the values were obtained:
# [1] = NCI Yeast Anticancer Drug Screen. Data for the rad50 strain (AID 155);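 also: 0% = growth of vehicle-only cultures of the same strain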; settings: S. cerevisiae rad50 strain growth inhibition, hits give high values
# Outline: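 Relative growth inhibition (compound vs vehicle) was measured in yeast with a defined repair-gene alteration.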
# [2] = NCI Yeast Anticancer Drug Screen. Data for the mec2-1 strain (AID 157); settings: S. cerevisiae mec2-1 strain, hits give high values
# Outline: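 Each compound was tested on mec2-1 yeast, a strain altered in DNA damage repair or cell cycle control. Growth inhibition is reported relative to vehicle.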
# [3] = NCI Yeast Anticancer Drug Screen. Data for the sgs1 mgt1 strain (AID 161);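 also: 0% = growth of cultures given vehicle only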; settings: S. cerevisiae sgs1 mgt1 strain, hits give high values
# Outline: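 Mutant yeast exposed to compound; growth scored against vehicle-only wells.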
# [4] = NCI Yeast Anticancer Drug Screen. Data for the cln2 rad14 strain (AID 165);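 also: 0% = growth equal to vehicle treated cultures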; settings: S. cerevisiae cln2 rad14 strain, hits give high values
# Outline: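 Test compounds were added to cln2 rad14 yeast cultures; inhibition of growth was then determined by comparison with vehicle treatment.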
# [5] = NCI Yeast Anticancer Drug Screen. Data for the bub3 strain (AID 167); settings: S. cerevisiae bub3 mutant strain, hits give high values
# Outline: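 Screening used yeast with an engineered genetic alteration affecting cell cycle control. Compound-exposed cultures were compared with vehicle cultures, and reduced growth was taken as inhibition.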
# [6] = NCI Yeast Anticancer Drug Screen. Data for the mlh1 rad18 strain (AID 175); settings: S. cerevisiae mlh1 rad18 strain growth inhibition, hits give high values
# Outline: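 Inhibition values reflect reduced growth of mutant yeast versus vehicle-treated controls following compound exposure; the mutations affect DNA damage repair.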
# [7] = at 5.0 µM (retest, dose inferred, filed as 0.5)
# [8] = at 50.0 µM (retest, dose inferred, filed as 5.0)
Compound,"growth inhibition [1, 7]","growth inhibition [1, 8]",growth inhibition ([1]; at 50.0 µM),"growth inhibition [2, 7]","growth inhibition [2, 8]",growth inhibition ([2]; at 50.0 µM),"growth inhibition [3, 7]","growth inhibition [3, 8]",growth inhibition ([3]; at 50.0 µM),"growth inhibition [4, 7]","growth inhibition [4, 8]",growth inhibition ([4]; at 50.0 µM),"growth inhibition [5, 7]","growth inhibition [5, 8]",growth inhibition ([5]; at 50.0 µM),"growth inhibition [6, 7]","growth inhibition [6, 8]",growth inhibition ([6]; at 50.0 µM)
CC1=[N+](Cc2cc(C)cc(C)c2O)CCCC1,-5%,4%,-5.5%,-8%,-9%,-7.45%,-5%,-57%,41.2%,-2%,-4%,-3%,-8%,-1%,1.2%,-13%,-8%,-24.7%
O=[N+]([O-])C(Br)(Br)CCC(Br)(Br)[N+](=O)[O-],99% (active),99% (active),99.5% (active),99% (active),100% (active),99.8% (active),99% (active),99% (active),52.4%,100% (active),99% (active),81.3% (active),100% (active),100% (active),99.7% (active),99% (active),99% (active),99.5% (active)
c1ccc(CCNCc2ccccc2)cc1,-2%,3%,-2.35% and 6.05%,-2%,2%,6.45% and 3.8%,-4%,0%,-7.05% and -3.9%,0%,4%,54% and -3.45%,5%,4%,-7.5% and 16.1%,3%,6%,0.4% and 3.2%
O/N=C/c1ccc2c(c1)OCO2,91% (active),99% (active),-1.6%,100% (active),100% (active),-1.95%,46%,100% (active),38.3%,35%,99% (active),-34.2%,98% (active),99% (active),4.25%,99% (active),99% (active),-14.1%
O=c1[nH]cnc2[nH]cc(CN3CCCCC3)c12,7%,21%,17.8%,-7%,2%,13.2%,-1%,29%,-1.4%,-32%,0%,33.2%,12%,-1%,-54.8%,3%,8%,9.4%
ClCCN(CCCl)CCN1c2ccccc2Sc2ccc(Cl)cc21,0%,69%,99% (active),1%,75% (active),96.2% (active),0%,97% (active),99.5% (active),-1%,49%,98.5% (active),-2%,80% (active),97.1% (active),3%,95% (active),98.9% (active)
[Cl][Hg][Cl].c1cnccn1,39%,97% (active),92.2% (active),40%,98% (active),93.8% (active),99% (active),99% (active),94.3% (active),80% (active),97% (active),93.2% (active),99% (active),99% (active),93.2% (active),32%,99% (active),93% (active)
FC(F)(F)C1(C(F)(F)F)O[Te]2(OC1(C(F)(F)F)C(F)(F)F)OC(C(F)(F)F)(C(F)(F)F)C(C(F)(F)F)(C(F)(F)F)O2,10%,79% (active),63.7%,10%,89% (active),96.3% (active),23%,86% (active),95.5% (active),14%,84% (active),90.2% (active),20%,96% (active),89.2% (active),11%,91% (active),92% (active)
N#CC(C#N)=Cc1ccc2c(c1)OC(Cl)O2 (configuration not stated),25%,46%,59.6%,26%,27%,49.2%,15%,33%,57.5%,15%,18%,55.5%,-11%,16%,55.9%,35%,35%,66.5%
COC1=CC(C)(C)C=C([Se][Se]C2=CC(C)(C)C=C(OC)C2=O)C1=O,82% (active),79% (active),83.5% (active),83% (active),76% (active),88.9% (active),86% (active),87% (active),83% (active),77% (active),75% (active),68.5%,71% (active),61%,64.7%,81% (active),79% (active),85.5% (active)
O=c1[nH]cc(Cn2cnc3ncccc3c2=O)c(=O)[nH]1,-5%,-4%,6.4%,-5%,-5%,7.55%,-3%,-1%,-2.1%,-3%,-11%,40.5%,-4%,-2%,-18.2%,-8%,-5%,-16.5%
CCCCC1CCCCCCc2[nH]c(/C=C3\N=C(c4ccc[nH]4)C=C3OC)cc21 (configuration not stated),24%,91% (active),82.3% (active),23%,93% (active),86.5% (active),45%,93% (active),84.8% (active),39%,94% (active),81.2% (active),29%,93% (active),81.9% (active),34%,90% (active),80.5% (active)
CCN(Cc1ccccc1)CC(O)c1ccc(Cl)c(Cl)c1 (configuration not stated),-3%,99% (active),9.25%,-1%,99% (active),-12.7%,-2%,99% (active),20.1%,2%,99% (active),-23.4%,0%,98% (active),70.3% (active),-1%,99% (active),3.6%
Oc1ccc(Br)cc1C1N(Cc2ccc(N(CCCl)CCCl)cc2Cl)CCCN1Cc1ccc(N(CCCl)CCCl)cc1Cl,69%,98% (active),10.7%,47%,99% (active),63%,54%,99% (active),23.7%,70% (active),98% (active),8.95%,84% (active),99% (active),52%,98% (active),98% (active),46.5%
O=[N+]([O-])c1csc([N+](=O)[O-])c1,99% (active),99% (active),99.3% (active),97% (active),99% (active),99.7% (active),95% (active),99% (active),99.5% (active),75% (active),99% (active),98.8% (active),89% (active),99% (active),99.2% (active),99% (active),99% (active),99.3% (active)
CC1=CC2OC3CC4OC(=O)/C=C/C=C/C(C(C)O)OCC(O)C(C)CC(=O)OCC2(CC1O)C4(C)C31CO1 (configuration not stated),39%,96% (active),90.4% (active),40%,99% (active),91.9% (active),48%,94% (active),92.2% (active),34%,94% (active),90.3% (active),25%,95% (active),91% (active),42%,98% (active),89.2% (active)
COc1cc(C2c3cc4c(cc3[C@@H](Nc3ccc(F)cc3)C3COC(=O)[C@H]23)OCO4)cc(OC)c1O (some centres not stated),96% (active),96% (active),85.3% (active),97% (active),98% (active),91.2% (active),94% (active),99% (active),88.9% (active),41%,99% (active),87.8% (active),99% (active),99% (active),88.6% (active),95% (active),95% (active),88.1% (active)
CC(C)(C)CC(C)(C)c1ccc(O)cc1,-11%,99% (active),99.7% (active),-12%,99% (active),99.7% (active),-6%,98% (active),99.8% (active),-7%,99% (active),99.5% (active),-22%,98% (active),98.5% (active),-9%,99% (active),99.6% (active)
CC[C@@]1(O)C[C@H](OC2CC(N)C(O)C(C)O2)c2c(O)c3c(c(O)c2[C@H]1C(=O)OC)C(=O)c1cccc(O)c1C3=O (some centres not stated),63%,99% (active),78.1% (active),27%,99% (active),87.5% (active),48%,99% (active),80.2% (active),39%,99% (active),67.3%,52%,99% (active),76.7% (active),50%,98% (active),80.2% (active)
